Results from PubChem BioAssay (Tox21).
Values joined by “and” are separate entries in the source; they are usually repeats but may differ in a detail not shown here. Equal values may be shown once. Inconclusive results are not listed. Where a call stands in place of a potency, no number is given. Where a structure was tested more than once in an assay, its records may differ in their call. Active and inactive are the calls of the source. The call rests on the fitted dose curve; in most records, active means well fitted curve in the direction sought with a large enough effect in the repeat runs; inconclusive means weak or mixed curves; inactive means no such curve, though single readings can be large; an effect the other way counts as inactive or inconclusive.

Target: Cytochrome P450 1A2 (Homo sapiens) (UniProt P05177)
Sequence (P05177 whole entry, looked up): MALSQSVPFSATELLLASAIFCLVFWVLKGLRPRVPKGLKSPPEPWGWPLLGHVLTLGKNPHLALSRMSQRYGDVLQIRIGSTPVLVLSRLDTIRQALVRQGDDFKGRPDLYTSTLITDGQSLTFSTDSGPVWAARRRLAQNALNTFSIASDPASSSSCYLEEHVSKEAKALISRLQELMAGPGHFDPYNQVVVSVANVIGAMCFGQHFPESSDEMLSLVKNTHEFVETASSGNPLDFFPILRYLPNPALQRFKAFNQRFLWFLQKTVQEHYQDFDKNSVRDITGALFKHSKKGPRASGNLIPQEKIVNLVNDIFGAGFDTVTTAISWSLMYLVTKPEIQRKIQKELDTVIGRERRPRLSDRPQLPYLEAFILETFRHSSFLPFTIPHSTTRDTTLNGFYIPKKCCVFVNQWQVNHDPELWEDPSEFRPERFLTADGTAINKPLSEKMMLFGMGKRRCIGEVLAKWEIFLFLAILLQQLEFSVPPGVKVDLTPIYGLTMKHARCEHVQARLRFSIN
Assay: Cytochrome P450 Family 1 Subfamily A Member 2 (CYP1A2) small molecule antagonists: luciferase reporter qHTS assay (AID 1671199)
Conditions: P450-Glo CYP1A2 enzyme, luciferin luminescence, 1 h; series mostly up to 115 µM; activity change, negative = inhibition: at the top concentration
Procedure, shortened: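 P450-Glo CYP1A2, 1536-well qHTS: enzyme/proluciferin substrate + cpd (DMSO), 10 min RT; NADPH regen, 1 h RT; detection reagent, 20 min; luminescence, RLU.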
Further: nearly all actives have a fitted effect of over 50% in size.
Potency means the concentration at half of the fitted maximal effect.

Compound | Potency | activity change, negative = inhibition
O=C(O)COc1ccc(Cl)cc1Cl | 31.6 µM (active) and inactive | 
C[C@]12CCC(=O)C=C1CC[C@@H]1[C@@H]2CC[C@]2(C)C(=O)CC[C@@H]12 | inactive | 
COc1ccc(N)cc1 |  | -18% (inactive)
CN(C)[C@@H]1C(=O)C(C(N)=O)=C(O)[C@@]2(O)C(=O)C3=C(O)c4c(O)cccc4[C@@](C)(O)[C@H]3[C@H](O)[C@@H]12 | inactive | 
CCC[N+]1(C)CCCC1 | inactive | 
CCCCCCCCCCn1cc[n+](C)c1 | 36 µM (active) and 32.6 µM (active) | 
CCCCCCCCCCCCCCCCn1cc[n+](C)c1 | 36.4 µM (active) and inactive and 71.2 µM (active) | 
CCCC[n+]1ccccc1 | inactive | 
CCCCCC[n+]1ccccc1 | inactive | 
CCCC[n+]1cccc(C)c1 | inactive | 
CCCC[n+]1ccc(C)cc1 | 36.1 µM (active) and 35.4 µM (active) and inactive | 
CCCC[n+]1ccccc1C | inactive | 
CCCCCCCCn1cc[n+](C)c1 | inactive | 
CCCC[N+]1(C)CCCC1 | inactive | 
C1CCC(NC2CCCCC2)CC1 | inactive | 
Nc1ccccc1 | 36.3 µM (active) and inactive and 27.5 µM (active) | 
CCCCCCn1cc[n+](C)c1 | inactive | 
CCCCn1cc[n+](C)c1C | inactive and 35.9 µM (active) | 
Cc1cc(Cl)ccc1N | 11.5 µM (active) and 9.8 µM (active) and 7.96 µM (active) | 
COc1ccccc1N | 39.9 µM (active) and 32.3 µM (active) and 35.6 µM (active) | 
Cc1cc(Cl)ccc1OCC(=O)O | inactive | 

Target: Voltage-gated inwardly rectifying potassium channel KCNH2 (Homo sapiens) (UniProt Q12809)
Sequence (Q12809 whole entry, looked up): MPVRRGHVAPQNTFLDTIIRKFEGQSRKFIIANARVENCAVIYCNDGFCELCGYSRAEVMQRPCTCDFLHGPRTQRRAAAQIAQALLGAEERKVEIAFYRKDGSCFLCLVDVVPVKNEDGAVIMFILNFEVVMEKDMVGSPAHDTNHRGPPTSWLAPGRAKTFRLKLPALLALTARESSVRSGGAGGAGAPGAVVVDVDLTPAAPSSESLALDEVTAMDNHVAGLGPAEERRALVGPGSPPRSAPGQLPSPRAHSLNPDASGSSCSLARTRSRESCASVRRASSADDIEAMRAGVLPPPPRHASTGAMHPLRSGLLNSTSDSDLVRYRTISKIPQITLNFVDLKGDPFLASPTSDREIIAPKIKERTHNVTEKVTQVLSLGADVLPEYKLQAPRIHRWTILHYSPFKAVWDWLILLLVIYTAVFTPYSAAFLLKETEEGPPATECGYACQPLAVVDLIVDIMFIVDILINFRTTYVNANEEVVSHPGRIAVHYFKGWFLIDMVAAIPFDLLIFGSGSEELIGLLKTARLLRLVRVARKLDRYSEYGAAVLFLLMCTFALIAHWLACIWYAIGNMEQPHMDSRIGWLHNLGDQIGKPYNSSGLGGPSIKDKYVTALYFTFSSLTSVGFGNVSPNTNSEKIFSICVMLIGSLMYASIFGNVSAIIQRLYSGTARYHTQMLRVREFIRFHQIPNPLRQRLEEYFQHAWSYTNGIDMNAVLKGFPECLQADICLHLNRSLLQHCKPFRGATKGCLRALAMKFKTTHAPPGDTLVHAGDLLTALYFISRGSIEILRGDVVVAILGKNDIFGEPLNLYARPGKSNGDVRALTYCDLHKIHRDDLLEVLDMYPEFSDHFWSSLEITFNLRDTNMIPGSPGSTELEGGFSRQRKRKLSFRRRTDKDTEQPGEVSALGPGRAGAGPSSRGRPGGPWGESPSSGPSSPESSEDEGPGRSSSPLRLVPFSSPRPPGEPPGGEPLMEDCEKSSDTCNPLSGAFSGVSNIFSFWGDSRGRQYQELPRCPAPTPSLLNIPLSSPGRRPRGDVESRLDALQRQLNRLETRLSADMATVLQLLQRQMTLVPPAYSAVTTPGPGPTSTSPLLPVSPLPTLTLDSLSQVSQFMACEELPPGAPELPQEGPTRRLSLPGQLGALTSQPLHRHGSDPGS
Assay: Human Ether-a-go-go-Related Gene (hERG) channel small molecule antagonists: fluorescence cell-based qHTS assay (AID 1671200);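 on activity change, negative = inhibition: hERG-expressing U2OS cells given a thallium stimulus after FluxOR II dye loading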
Conditions: hERG-U2OS cells, FluxOR thallium flux fluorescence; series mostly up to 76.8 µM; activity change, negative = inhibition: at the top concentration
Procedure, shortened: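 hERG-U2OS cells plated overnight at 37 C, loaded with FluxOR II dye 1 h at RT in dark; after 10 min, thallium stimulus added. Fluorescence (480/540 nm) read kinetically for 2 min at 1 s intervals.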

Compound | Potency
O=C(O)COc1ccc(Cl)cc1Cl | inactive
COP(=O)(OC)C(O)C(Cl)(Cl)Cl (stereo unspecified) | inactive
C[C@]12CCC(=O)C=C1CC[C@@H]1[C@@H]2CC[C@]2(C)C(=O)CC[C@@H]12 | inactive
COc1ccc(N)cc1 | inactive
CN(C)[C@@H]1C(=O)C(C(N)=O)=C(O)[C@@]2(O)C(=O)C3=C(O)c4c(O)cccc4[C@@](C)(O)[C@H]3[C@H](O)[C@@H]12 | inactive
CCC[N+]1(C)CCCC1 | inactive
C=CCOC(Cn1ccnc1)c1ccc(Cl)cc1Cl (stereo unspecified) | 24.6 µM (active) and 21.9 µM (active) and 23.9 µM (active)
CC(=O)O | inactive
CCCC[n+]1ccccc1 | inactive
CCCCCC[n+]1ccccc1 | inactive
CCCC[n+]1cccc(C)c1 | inactive
CCCC[n+]1ccc(C)cc1 | inactive
CCCC[n+]1ccccc1C | inactive
Oc1cccc2cccnc12 | inactive
CCCCCCCCn1cc[n+](C)c1 | 17.3 µM (active) and 21.9 µM (active) and 22.1 µM (active)
O=C(O)CC(O)(CC(=O)O)C(=O)O | inactive
CCCC[N+]1(C)CCCC1 | inactive
O=S(=O)(O)O | inactive
O=[N+]([O-])O | inactive
C1CCC(NC2CCCCC2)CC1 | inactive
Nc1ccccc1 | inactive
CC[N+](CC)(CC)CC | inactive
CCCCCCn1cc[n+](C)c1 | inactive
N#CS | inactive
CCCCn1cc[n+](C)c1C | inactive
O=C(O)c1ccccc1O | inactive
Cc1cc(Cl)ccc1N | inactive
COc1ccccc1N | inactive
Cc1cc(Cl)ccc1OCC(=O)O | inactive
CCCCn1cc[n+](C)c1 | inactive
